# Results: article PMC5700166
# Changes are numbered by the printed parent chain.
# Key:
# Assay in all cases: protein-binding microarray (PBM); PBM: ~300 nM protein, 6 mM HEPES pH 7.8, 80 mM KCl, 0.5 mM EDTA, 0.5 mM EGTA, 6% glycerol, 35 ng/ul poly-dIdC, 1% milk, 1 h, room temperature; Ap Aiptasia and Nv Nematostella (sea anemones) / Co Capsaspora / Aq Amphimedon (sponge) / Dm Drosophila / Hu human; RHD is the Rel homology domain; high values mean tight binding
# Conditions in all cases: dsDNA, one strand shown
# GST-Dm-Relish = target: T1, GST-Dm-Relish (Drosophila melanogaster, UniProt Q94527 99-473)
# T1 sequence: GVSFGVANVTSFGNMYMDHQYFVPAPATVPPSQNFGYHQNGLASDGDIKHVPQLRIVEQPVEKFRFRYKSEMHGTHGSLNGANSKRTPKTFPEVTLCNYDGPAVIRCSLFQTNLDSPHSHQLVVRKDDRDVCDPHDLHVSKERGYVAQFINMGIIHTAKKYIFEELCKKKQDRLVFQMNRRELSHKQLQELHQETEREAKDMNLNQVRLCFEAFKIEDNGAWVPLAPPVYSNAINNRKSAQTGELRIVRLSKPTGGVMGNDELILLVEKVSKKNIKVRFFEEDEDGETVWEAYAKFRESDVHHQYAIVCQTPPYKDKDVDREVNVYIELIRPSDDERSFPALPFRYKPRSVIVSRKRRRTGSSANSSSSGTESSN
# GST-Aq-NF-kB = target: T2, GST-Aq-NF-kB (Amphimedon queenslandica, UniProt A9Y5G7 2-389)
# T2 sequence: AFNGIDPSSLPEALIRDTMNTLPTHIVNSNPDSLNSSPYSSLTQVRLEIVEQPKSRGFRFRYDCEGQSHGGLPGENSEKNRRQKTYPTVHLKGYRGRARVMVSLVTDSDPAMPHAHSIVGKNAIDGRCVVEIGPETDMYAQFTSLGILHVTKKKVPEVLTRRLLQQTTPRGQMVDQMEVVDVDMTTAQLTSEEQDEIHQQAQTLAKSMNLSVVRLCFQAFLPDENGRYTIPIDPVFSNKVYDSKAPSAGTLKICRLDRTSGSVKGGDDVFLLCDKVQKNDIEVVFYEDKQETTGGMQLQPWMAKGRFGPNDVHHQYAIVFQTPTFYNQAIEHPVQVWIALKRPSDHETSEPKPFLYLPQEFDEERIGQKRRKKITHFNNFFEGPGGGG
# [1] = target: T3, GST-Nv-NF-kB (Cys allele) (Nematostella vectensis, UniProt E5G601 2-411)
# T3 sequence: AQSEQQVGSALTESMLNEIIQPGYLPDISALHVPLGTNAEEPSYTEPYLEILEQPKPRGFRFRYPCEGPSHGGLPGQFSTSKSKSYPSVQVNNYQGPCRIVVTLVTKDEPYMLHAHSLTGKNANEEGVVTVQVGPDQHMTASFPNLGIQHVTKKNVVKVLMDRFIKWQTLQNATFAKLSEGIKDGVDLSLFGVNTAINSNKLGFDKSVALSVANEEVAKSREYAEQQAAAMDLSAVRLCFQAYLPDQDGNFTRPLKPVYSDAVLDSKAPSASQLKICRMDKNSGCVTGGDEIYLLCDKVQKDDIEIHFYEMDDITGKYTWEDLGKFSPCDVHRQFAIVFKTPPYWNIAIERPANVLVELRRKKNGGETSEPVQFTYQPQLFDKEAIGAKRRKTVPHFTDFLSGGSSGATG
# GST-Hu-p50 = GST-Hu-p50 (Homo sapiens, UniProt P19838 7-356)
# Chain of GST-Hu-p50 (P19838 7-356): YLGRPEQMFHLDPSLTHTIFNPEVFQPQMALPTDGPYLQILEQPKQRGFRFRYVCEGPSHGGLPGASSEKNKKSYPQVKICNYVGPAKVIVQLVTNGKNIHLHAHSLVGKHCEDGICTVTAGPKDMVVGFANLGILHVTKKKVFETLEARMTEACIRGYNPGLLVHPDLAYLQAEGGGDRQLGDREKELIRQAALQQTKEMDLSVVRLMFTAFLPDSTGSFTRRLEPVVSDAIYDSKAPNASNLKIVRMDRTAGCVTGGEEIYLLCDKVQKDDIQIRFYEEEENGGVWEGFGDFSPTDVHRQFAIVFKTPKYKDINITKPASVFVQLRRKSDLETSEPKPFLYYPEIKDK
# [2] = target: T4, GST-Nv-NF-kB (Ser allele) (Nematostella vectensis, UniProt A7UNT2 2-411)
# T4 sequence: T3 sequence with Q21R, C66S, S207N, E215Q, V217A, E225K, A268E, D399E
# GST-Co-NF-kB = target: T5, GST-Co-NF-kB (Capsaspora owczarzaki, UniProt F1ARL5 200-546)
# T5 sequence: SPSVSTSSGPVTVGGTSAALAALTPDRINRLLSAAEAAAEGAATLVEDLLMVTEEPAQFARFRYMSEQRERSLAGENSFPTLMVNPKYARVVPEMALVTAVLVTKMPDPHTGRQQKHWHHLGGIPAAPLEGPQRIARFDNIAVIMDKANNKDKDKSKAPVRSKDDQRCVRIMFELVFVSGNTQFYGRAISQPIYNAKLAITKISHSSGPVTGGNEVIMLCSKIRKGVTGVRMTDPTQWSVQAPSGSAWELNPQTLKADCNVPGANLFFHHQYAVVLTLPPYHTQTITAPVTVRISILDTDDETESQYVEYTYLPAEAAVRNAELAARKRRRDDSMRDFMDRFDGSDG
# GST-Ap-NF-kB RHD = target: T6, GST-Ap-NF-kB RHD (Exaiptasia pallida (Aiptasia), UniProt A0A913YAJ5 2-422)
# T6 sequence: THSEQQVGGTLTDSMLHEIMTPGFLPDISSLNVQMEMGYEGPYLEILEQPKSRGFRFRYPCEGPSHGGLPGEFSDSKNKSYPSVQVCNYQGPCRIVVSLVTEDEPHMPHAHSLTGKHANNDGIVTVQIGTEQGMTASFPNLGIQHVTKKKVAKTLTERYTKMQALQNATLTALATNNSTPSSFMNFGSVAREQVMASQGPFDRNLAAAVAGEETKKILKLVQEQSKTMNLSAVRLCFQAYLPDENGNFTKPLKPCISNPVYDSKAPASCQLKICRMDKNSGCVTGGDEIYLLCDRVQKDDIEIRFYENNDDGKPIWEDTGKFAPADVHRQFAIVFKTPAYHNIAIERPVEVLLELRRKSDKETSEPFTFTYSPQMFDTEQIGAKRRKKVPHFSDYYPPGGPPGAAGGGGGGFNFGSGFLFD
sequence,measurement,setting,value
CCGATTAACATCAAAAAATTCCATGATGTTAATCGGGTCTTGATTCGCTTGACGCTGCTG,binding signal,GST-Dm-Relish,2.59 z-score
same,binding signal,GST-Aq-NF-kB,1.71 z-score
CCGATTAACATCAGGAAAGGCCATGATGTTAATCGGGTCTTGATTCGCTTGACGCTGCTG,binding signal,GST-Dm-Relish,1.29 z-score
same,binding signal,GST-Aq-NF-kB,1.31 z-score
CCGATTAACATCACGTGGTTTCCTGATGTTAATCGGGTCTTGATTCGCTTGACGCTGCTG,binding signal,GST-Dm-Relish,3.67 z-score
same,binding signal,GST-Aq-NF-kB,1.63 z-score
CCGATTAACATCAGGAAAAATCCTGATGTTAATCGGGTCTTGATTCGCTTGACGCTGCTG,binding signal,GST-Dm-Relish,1.66 z-score
same,binding signal,GST-Aq-NF-kB,1.79 z-score
CCGATTAACATCAAGGAAAGTCCTGATGTTAATCGGGTCTTGATTCGCTTGACGCTGCTG,binding signal,GST-Dm-Relish,3.16 z-score
same,binding signal,GST-Aq-NF-kB,4.65 z-score
CCGATTAACATCAGGAAATTACATGATGTTAATCGGGTCTTGATTCGCTTGACGCTGCTG,binding signal,GST-Dm-Relish,5.09 z-score
same,binding signal,GST-Aq-NF-kB,1.17 z-score
CCGATTAACATCACGGAAATTCCTGATGTTAATCGGGTCTTGATTCGCTTGACGCTGCTG,binding signal,GST-Dm-Relish,1.83 z-score
same,binding signal,GST-Aq-NF-kB,4.88 z-score
CCGATTAACATCACAAAATTTCCTGATGTTAATCGGGTCTTGATTCGCTTGACGCTGCTG,binding signal,GST-Dm-Relish,1.74 z-score
same,binding signal,GST-Aq-NF-kB,1.72 z-score
CCGATTAACATCAAAAATTCCACTGATGTTAATCGGGTCTTGATTCGCTTGACGCTGCTG,binding signal,GST-Dm-Relish,2.3 z-score
same,binding signal,GST-Aq-NF-kB,1.44 z-score
CCGATTAACATCACGGGCATCCCTGATGTTAATCGGGTCTTGATTCGCTTGACGCTGCTG,binding signal,GST-Dm-Relish,5.06 z-score
same,binding signal,GST-Aq-NF-kB,3.09 z-score
CCGATTAACATCAGGAAATTTTATGATGTTAATCGGGTCTTGATTCGCTTGACGCTGCTG,binding signal,GST-Dm-Relish,1.46 z-score
same,binding signal,GST-Aq-NF-kB,1.85 z-score
CCGATTAACATCAGGAATTTTACTGATGTTAATCGGGTCTTGATTCGCTTGACGCTGCTG,binding signal,GST-Dm-Relish,1.49 z-score
same,binding signal,GST-Aq-NF-kB,1.14 z-score
CCGATTAACATCAGGAAAAACCATGATGTTAATCGGGTCTTGATTCGCTTGACGCTGCTG,binding signal,GST-Dm-Relish,2.39 z-score
same,binding signal,GST-Aq-NF-kB,2.94 z-score
CCGATTAACATCAGGAAATTGCCTGATGTTAATCGGGTCTTGATTCGCTTGACGCTGCTG,binding signal,[1],1.05 z-score
same,binding signal,GST-Hu-p50,1.3 z-score
CCGATTAACATCACCTGGTCGGGTGATGTTAATCGGGTCTTGATTCGCTTGACGCTGCTG,binding signal,[2],1.03 z-score
same,binding signal,GST-Co-NF-kB,1.5 z-score
same,binding signal,GST-Dm-Relish,1.13 z-score
same,binding signal,GST-Hu-p50,2.04 z-score
CCGATTAACATCAGCAAATTTCCTGATGTTAATCGGGTCTTGATTCGCTTGACGCTGCTG,binding signal,GST-Hu-p50,1.07 z-score
CCGATTAACATCACGGAAACCACTGATGTTAATCGGGTCTTGATTCGCTTGACGCTGCTG,binding signal,GST-Dm-Relish,3.59 z-score
same,binding signal,GST-Aq-NF-kB,1.46 z-score
CCGATTAACATCAGAAATTTCCATGATGTTAATCGGGTCTTGATTCGCTTGACGCTGCTG,binding signal,GST-Dm-Relish,1.25 z-score
same,binding signal,GST-Aq-NF-kB,1.68 z-score
CCGATTAACATCACAGCGTGAGGTGATGTTAATCGGGTCTTGATTCGCTTGACGCTGCTG,binding signal,GST-Dm-Relish,1.34 z-score
same,binding signal,GST-Hu-p50,1.16 z-score
CCGATTAACATCAGGGAGCCGTATGATGTTAATCGGGTCTTGATTCGCTTGACGCTGCTG,binding signal,GST-Ap-NF-kB RHD,1.18 z-score
CCGATTAACATCACCTAACTTGATGATGTTAATCGGGTCTTGATTCGCTTGACGCTGCTG,binding signal,[2],1.07 z-score
same,binding signal,GST-Hu-p50,1.66 z-score
CCGATTAACATCACCTTGAACGGTGATGTTAATCGGGTCTTGATTCGCTTGACGCTGCTG,binding signal,[1],1.56 z-score
same,binding signal,[2],1.73 z-score
same,binding signal,GST-Dm-Relish,1.69 z-score
same,binding signal,GST-Hu-p50,2.74 z-score
